# Shown are actives, neighbours in structure and some others; about 1.6% of the full set was active somewhere.
# KCNQ2 enhance = potentiators of rat KCNQ2 potassium channel. B-score at 10 µM. CHO-K1 KCNQ2, FluxOR thallium flux fluorescence; stronger effect = higher value. hit rate 0.54% among 310,000. O88943;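 active = fluorescence ratio B-score at least 3 SD of library B-scores, with initial fluorescence B-score within 3 of them, cut at about 5.3 in these data; same plate scores as AID 2156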;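 also: B-score of peak minus minimum over baseline fluorescence ratio after K+ and Tl+ stimulus; positive B-score means potentiation of KCNQ2 with more thallium influx and brighter signal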
# KCNQ2 block = blocks the rat KCNQ2 potassium channel; O88943; B-score at 10 µM; hit rate 1.1% among 310,000; CHO-K1 KCNQ2, FluxOR thallium flux, 20 min; stronger effect = lower value;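 active = fluorescence ratio B-score at most minus 3 library SDs, with starting brightness B-score within 2 library SDs, cut at about -5.5 in these data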
# Kir21 conf inh = confirmation of mouse Kir2.1 potassium channel inhibitors | shares compounds with KCNQ2 enhance | Kir2.1-expressing cells, FluxOR thallium flux fluorescence; stronger effect = lower value | Tl flux remaining, % of negative control (stronger effect = lower value), % at 10 µM | hit rate 41% among 2,300 | AID 2032;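 active = Primary-screen hit whose thallium flux fell at least 3 control SD below untreated wells in both duplicates, with normal baseline fluorescence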;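 also: 0% = blank wells without stimulus and 100% = stimulated no-compound controls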
# HEK293 Tl flux = parental HEK293 activity in Kir2.1 inhibitor counter-screen. shares compounds with KCNQ2 enhance. parental HEK293 cells, FluxOR thallium flux fluorescence; 0% = unstimulated blank wells. FluxOR signal as % of negative control (100 = no effect), % at 10 µM. hit rate 19% among 2,300;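 active = dye signal at least 3 control SD above or below untreated wells in both duplicates, raw fluorescence within 3, either direction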;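 also: percent is based on the flux ratio of peak minus minimum fluorescence over baseline F0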
# CHO-K1 Tl ctr = parental CHO-K1 activity in KCNQ2 potentiator counter-screen | shares compounds with KCNQ2 enhance | hit rate 43% among 1,200 | parental CHO-K1 cells, FluxOR thallium flux fluorescence; zero = vehicle mean+3SD, 100% = vehicle-minus-blank window | activity increase over 3SD of controls, % at 10 µM;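 active = signal rise of at least 3 SD above the untreated control mean, in both duplicate wells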;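 also: counter screen of KCNQ2 potentiator hits so any rise reflects channel-independent effects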
# KCNQ1 sel pot = selectivity of KCNQ2 potentiators: effect on human KCNQ1; shares compounds with KCNQ2 enhance; CHO KCNQ1 stable, FluxOR thallium flux fluorescence; beyond 3SD, as % of vehicle-control signal; activation over 3SD threshold, % at 10 µM; hit rate 28% among 1,200; AID 2283;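 active = fluorescence ratio rise of at least 3 SD of vehicle wells above their mean, in both replicate wells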;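 also: 0% = vehicle mean plus 3 SD and 100% = vehicle minus unstimulated blank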
# KCNQ2 pot confirm = rat KCNQ2 channel potentiator confirmation; shares compounds with KCNQ2 enhance; CHO-KCNQ2 cells, FluxOR thallium flux fluorescence; potentiation, less the hit threshold, % at 10 µM; hit rate 68% among 1,200; AID 2287;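 active = fluorescence ratio rising 3 SD or more over the vehicle control mean in both replicates, plus primary screen hit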;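 also: peak minus minimum thallium fluorescence divided by baseline after K/Tl stimulus; 0% = vehicle mean plus 3 SD and 100% = vehicle minus unstimulated blank difference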
# Kir2-1 sel = mouse Kir2.1 off-target activity of KCNQ2 potentiators; shares compounds with KCNQ2 enhance; HEK293 Kir2.1, FluxOR thallium flux fluorescence; activity over 3SD threshold, % at 10 µM; hit rate 2% among 1,200; AID 2345;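 active = fluorescence ratio rise of at least 3 SD above the vehicle-control mean, seen in both replicates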;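 also: 0% = vehicle mean plus 3 SD and 100% = vehicle minus no-stimulus blank window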
# KCNQ2 W236L pot = rat KCNQ2 W236L mutant potentiation by KCNQ2 potentiators | hit rate 10% among 940 | CHO KCNQ2-W236L, automated patch clamp current | current increase over 3SD of negative controls (%), stronger effect = higher value, % at 25 µM | shares compounds with KCNQ2 enhance;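 active = current increase at least 3 SD of the untreated controls above them in both duplicate recordings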
# Target sequence (O88943 whole entry W236L, looked up): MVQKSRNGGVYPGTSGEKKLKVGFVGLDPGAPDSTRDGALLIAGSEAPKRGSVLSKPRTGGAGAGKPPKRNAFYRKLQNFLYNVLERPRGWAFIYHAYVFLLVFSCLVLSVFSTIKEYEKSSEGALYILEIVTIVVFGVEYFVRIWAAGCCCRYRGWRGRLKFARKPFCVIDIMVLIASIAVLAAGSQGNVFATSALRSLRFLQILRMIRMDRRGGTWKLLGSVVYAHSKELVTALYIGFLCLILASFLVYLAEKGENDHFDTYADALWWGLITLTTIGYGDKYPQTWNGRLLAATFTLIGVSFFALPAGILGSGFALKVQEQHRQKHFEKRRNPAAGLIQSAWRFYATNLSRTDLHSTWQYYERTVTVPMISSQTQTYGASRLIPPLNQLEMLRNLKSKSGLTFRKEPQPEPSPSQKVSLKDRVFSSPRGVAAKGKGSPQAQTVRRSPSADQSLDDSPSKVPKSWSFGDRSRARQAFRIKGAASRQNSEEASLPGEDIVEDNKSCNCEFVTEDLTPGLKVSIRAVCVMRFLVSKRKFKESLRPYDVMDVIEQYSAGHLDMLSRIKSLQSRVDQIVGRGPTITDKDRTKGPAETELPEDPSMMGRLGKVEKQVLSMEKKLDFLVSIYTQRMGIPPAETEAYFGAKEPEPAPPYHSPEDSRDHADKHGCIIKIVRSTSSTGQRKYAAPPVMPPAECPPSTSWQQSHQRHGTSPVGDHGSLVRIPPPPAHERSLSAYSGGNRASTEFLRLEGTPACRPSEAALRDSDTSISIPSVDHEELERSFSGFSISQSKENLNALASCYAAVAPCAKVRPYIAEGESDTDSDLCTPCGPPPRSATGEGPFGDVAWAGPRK
# An asterisk follows results filed as active; i = inactive; · = no result shown.
SMILES,KCNQ2 enhance,KCNQ2 block,Kir21 conf inh,HEK293 Tl flux,others
COc1ccc(N2CCN(CCNC(=O)c3ccc4c(c3)[nH]c(=S)n3c5ccccc5nc43)CC2)cc1,·,i,·,·,
O=C(CC12CC3CC(CC(C3)C1)C2)NCC(c1ccc(F)cc1)N1CCOCC1 (stereo not drawn),11*,i,i,i,CHO-K1 Tl ctr=-13;KCNQ1 sel pot=-15;KCNQ2 pot confirm=36*;Kir2-1 sel=-49;KCNQ2 W236L pot=i
CCOC(=O)c1n[nH]n2c1nc(=S)c1ccccc12,8.2*,i,i,391%*,CHO-K1 Tl ctr=-24;KCNQ1 sel pot=-13;KCNQ2 pot confirm=43*;Kir2-1 sel=1.3*;KCNQ2 W236L pot=i
COc1ccc(CNCC(O)(c2ccccc2)c2ccc(F)cc2)cc1OC (stereo not drawn),0.98,i,·,·,
CN(C)CCN(Cc1ccccc1)C(=O)[C@H](Cc1ccccc1)N1C(=O)c2ccccc2C1=O,0.91,i,69%*,i,
Cc1c(N=NC2=C(O)CC(C)(C)CC2=O)cc2c(c1[N+](=O)[O-])C(C)(C)CC2(C)C,6.7*,i,i,i,CHO-K1 Tl ctr=42*;KCNQ1 sel pot=-11;KCNQ2 pot confirm=0;Kir2-1 sel=-31;KCNQ2 W236L pot=i
Cc1cccc(OCCn2nnc3ccccc32)c1C,0.33,i,·,·,
O=c1c2[nH]c3ccccc3c2ncn1CCC1=CCCCC1,·,i,·,·,
COC(=O)c1cc(=O)n(Cc2ccc3c(c2)OCO3)c(=Nc2ccc(F)cc2)s1,·,i,·,·,
COC(=O)c1ccc(C)c(NC(=O)CN(c2ccccc2)S(=O)(=O)N(C)C)c1,·,i,·,·,
O=C(NCCCN1CCOCC1)c1ccc(CSc2ccc(Cl)cc2)cc1,0.59,i,62%*,i,
COc1ccc(C(=O)N(CCc2ccccc2)Cc2cccs2)c(OC)c1,·,i,·,·,
C/C(=N\NC(=O)CNc1cccc(C(F)(F)F)c1)c1ccc(Br)cc1,·,i,·,·,
Fc1ccccc1CNCCC(Cc1ccccc1)c1ccc2c(c1)OCO2 (stereo not drawn),·,i,40%*,77%*,
Cc1ccccc1CN1CCC(n2nccc2NC(=O)CCCc2ccccc2)CC1,0.07,i,·,·,
OC(CNCc1ccccc1)(c1ccccc1)c1ccccc1,·,i,·,·,
O=C1CC(N2CCC(Cc3ccccc3)CC2)C(=O)N1CCc1ccccc1 (stereo not drawn),5.7*,i,i,i,CHO-K1 Tl ctr=-6;KCNQ1 sel pot=-28;KCNQ2 pot confirm=7.5*;Kir2-1 sel=-32;KCNQ2 W236L pot=i
CCn1ncc(N(C)N)c(Cl)c1=O,0.49,i,·,·,
O=C(N/N=C/c1ccc2c(c1)OCO2)C1CC1,·,i,·,·,
Nc1nn(S(=O)(=O)c2cccc3nsnc23)cc1-c1ccc(Br)cc1,8*,i,i,i,CHO-K1 Tl ctr=-12;KCNQ1 sel pot=8.4*;KCNQ2 pot confirm=-17;Kir2-1 sel=-37
O=C(NCC(c1cccs1)N1CCc2ccccc21)c1ccccc1 (stereo not drawn),·,i,·,·,
O=C(Nc1ccc(Br)cc1Br)C1CC(=O)N(Cc2ccccc2)C1 (stereo not drawn),0.27,i,·,·,
CC(=O)Oc1ccc(C(=O)NCc2ccco2)cc1,·,i,·,·,
N/C(=N\OC(=O)CCC1CCCCC1)c1ccc([N+](=O)[O-])cc1,0.03,i,·,·,
COc1cc(CNc2ccc(NC(C)=O)cc2)ccc1OCc1ccccc1C,5.5*,i,i,i,CHO-K1 Tl ctr=-15;KCNQ1 sel pot=-22;KCNQ2 pot confirm=-16;Kir2-1 sel=-45
SMILES,KCNQ2 enhance,KCNQ2 block,Kir21 conf inh,HEK293 Tl flux,others
COC(=O)c1c(NS(=O)(=O)Cc2ccccc2)sc2c1CCCC2,13*,i,i,236%*,CHO-K1 Tl ctr=110*;KCNQ1 sel pot=-4;KCNQ2 pot confirm=45*;Kir2-1 sel=-39;KCNQ2 W236L pot=i
CCOC(=O)CN1C(=O)N[C@@H](c2cccc(F)c2)C(C(=O)OC)=C1C,·,i,i,i,
COc1ccc(CCNc2nc3ccccc3n3cnnc23)cc1OC,0.26,i,·,·,
CSCCC(=O)N1CC[C@@H](N2CCN(c3ccccc3F)CC2)[C@H](O)C1,0.13,i,·,·,
CCC(C)(C)c1nnc(NC(=O)CCC2CCCCC2)s1,0.75,i,·,·,
COc1ccc(C(=O)N2CCn3c2nc2ccccc23)cc1,·,i,·,·,
COc1cc(-c2nc3ccc(C)cn3c2NCc2ccccc2)ccc1SC1CCCCC1,·,i,·,·,
O=C(O)C1(P(=O)(c2ccc(Cl)cc2)c2ccc(Cl)cc2)CC1,0.44,i,·,·,
Cc1ccc(C(C)NC(=S)NC2CCCCC2)c(C)c1 (stereo not drawn),7.3*,i,·,·,CHO-K1 Tl ctr=70*;KCNQ1 sel pot=-6;KCNQ2 pot confirm=-2;Kir2-1 sel=-55;KCNQ2 W236L pot=8.5%*
O=C(OCc1ccccc1Cl)c1cccnc1Cl,·,i,·,·,
Cc1nc2ccccc2c(=O)n1/N=C/c1ccco1,·,i,·,·,
Cc1ccc(CNC(=O)c2ccc(Cn3nc(C)c(Cl)c3C)o2)cc1,·,i,48%*,i,
CN(C(=O)CSc1ncnc2sc(-c3ccccc3)cc12)C1CCS(=O)(=O)C1 (stereo not drawn),20*,i,i,448%*,CHO-K1 Tl ctr=0.0*;KCNQ1 sel pot=-19;KCNQ2 pot confirm=76*;Kir2-1 sel=-21;KCNQ2 W236L pot=i
Cc1ccc(NC(=O)Cc2ccccc2)c(C)c1,6.4*,i,·,·,CHO-K1 Tl ctr=3.4*;KCNQ1 sel pot=-5;KCNQ2 pot confirm=7.4*;Kir2-1 sel=-48;KCNQ2 W236L pot=i
O=[N+]([O-])c1ccc(Nc2ccccc2)c2nonc12,0.04,i,·,·,
CC1=NNC(=O)C1CC(=O)N/N=C/C=C/c1ccccc1 (stereo not drawn),8.8*,i,i,i,CHO-K1 Tl ctr=-10;KCNQ1 sel pot=-21;KCNQ2 pot confirm=-14;Kir2-1 sel=-37
C=CCn1c(Cc2cccs2)nnc1SC/C=C/c1ccccc1,·,i,31%*,i,
COc1ccc(C(=O)COC(=O)Cn2[nH]c(=O)c3ccccc3c2=O)c(OC)c1,1.3,i,·,·,
O=C(CCN1CCOCC1)N1c2ccccc2Sc2ccc(Cl)cc21,·,i,·,·,
COc1ccccc1CN1C[C@@H]2C[C@@H](c3cccc(C)c3)N3CCC[C@@]23C1=O,·,i,·,·,
Nc1ccccc1C(=O)NNC1=C(C(=O)C(F)(F)F)CCC1,6.8*,i,i,i,CHO-K1 Tl ctr=18*;KCNQ1 sel pot=-14;KCNQ2 pot confirm=0;Kir2-1 sel=-29;KCNQ2 W236L pot=i
O=C(NC1CCc2ccccc21)c1cc(COc2cncc(Cl)c2)on1 (stereo not drawn),·,i,·,·,
COc1cccc(OC)c1OCCCOc1c(OC)cccc1OC,·,i,·,·,
CCOc1ccc(/C=C/[N+](=O)[O-])c2ccccc12,·,i,i,i,
Cc1ccc(S(=O)(=O)c2ccc(C)cc2)cc1,0.96,i,·,·,
